Test results taken from PubChem BioAssay (NCATS).
Inconclusive results are not listed. A call without a number means that no potency is given here. Active and inactive are the calls of the source. Calls come from the whole dose curve; as a rule, active = well fitted inhibition curve with a large enough effect; inconclusive = small, poorly fitted or top-dose-only effect; inactive = flat fitted curve, though single readings scatter.

The compounds below were run on CP203 (assay: qHTS profiling for inhibitors of Plasmodium falciparum proliferation (AID 504749; note: nearly all actives have a fitted effect of over 60% in size)). Conditions: P. falciparum in erythrocytes, SYBR Green DNA, 72 h; series mostly up to 28.7 µM.
Excerpt: NIH National Institute of Allergy and Infectious Diseases [NIAID] NIH Chemical Genomics Center [NCGC] MLPCN Grant: None Assay Provider: Xinzhuan Su, NIAID NCGC Assay Overview: Plasmodium falciparum is a virulent malarial parasite that kills 1-2 million people worldwide each year. Transmitted by mosquitoes, the sporozoite form of the parasite enters the blood stream to infect hepatocytes, where they become merozoites that infect red blood cells (erythrocytes). Within erythrocytes, merozoites begin a […] cycle of growth and division, after which the parasite is released to infect new red blood cells. Gametocytes, which form within erythrocytes as well, circulate in the bloodstream and are ingested by the mosquito, thereby completing the life cycle. To profile malarial isolates for differential chemical responses and to identify inhibitors of malarial growth, an assay that measures P. falciparum growth and replication within erythrocytes was employed. This assay uses a DNA binding fluorescent dye (SYBR Green) to detect parasite DNA following cell lysis. Because mature erythrocytes lack DNA, only Plasmodium-derived DNA is detected.
NCGC Assay Protocol Summary: The SYBR Green viability assay was adapted from a method described previously (Plouffe et al., 2008). For screening 3 ul culture medium was dispensed into 1536 well black clear bottom plates (Aurora Biotechnologies) using a Multidrop Combi (Thermo Fisher Scientific Inc.), 23 nL compounds in DMSO were added by a pin tool (Kalypsys), and 5 ul of erythrocytes infected with P. falciparum (0.3% parasitemia, 2.5% hematocrit final concentration) were added. The plates were incubated at 37 C in a humidified incubator in 5% CO2 for 72 h, and 2 ul lysis buffer (20 mM Tris HCl, 10 mM EDTA, 0.16% saponin, 1.6% triton X, 10X SYBR Green I supplied as 10,000X […] by Invitrogen) was added to each well. The plates were mixed for 25 sec with gentle shaking and incubated overnight at room temperature in the dark. The following morning, fluorescence intensity at 485(14) nm excitation and 535(25) nm emission wavelengths was measured on an EnVision (Perkin Elmer) plate reader. Plate reads were normalized relative to the control inhibitor (0.29 uM artemisinin) and vehicle (DMSO) wells present on each plate and then corrected by an algorithm using vehicle-only control plates at the beginning and end of the compound plate stack.

Row | SMILES | Potency
1 | O=C(CN1CCNCC1)NC1CCCCC1 | inactive
2 | Cc1cccc(C(=O)O)c1O | inactive
3 | CC[N+](CC)(CC(=O)Nc1c(C)cccc1C)Cc1ccccc1 | inactive
4 | O[C@@H]1CO[C@H]2[C@@H]1OC[C@@H]2O | inactive
5 | CCN(CC)CCc1nc(-c2ccccc2)no1 | inactive
6 | C[C@@H]1CCC[C@H](C)N1 | inactive
7 | CCN(CC)CC1CCCCN1CC(=O)N1c2ccccc2C(=O)Nc2cccnc21 (stereo not given) | inactive
8 | OC[C@@H](O)[C@@H](O)[C@H](O)[C@H](O)CO | inactive
9 | Cc1c(Cn2ccnc2)c2ccccc2n1CCC(=O)O | inactive
10 | N[C@@H](Cc1ccc(O)cc1)C(=O)O | inactive
11 | CC(=O)NCc1c(I)c(NC(C)=O)c(I)c(C(=O)O)c1I | inactive
12 | CC1CCc2cc(F)cc3c(=O)c(C(=O)O)cn1c23 (stereo not given) | inactive
13 | CCOC(=O)[C@H](CCc1ccccc1)N[C@@H](C)C(=O)N1CCC[C@H]1C(=O)O | inactive
14 | COc1cc(O)cc(O)c1 | inactive
15 | O=C(Cn1ccnc1[N+](=O)[O-])NCCO | inactive
16 | CC1CC(OC(=O)c2ccccc2O)CC(C)(C)C1 (stereo not given) | inactive
17 | CCCCCC(C)N (stereo not given) | inactive
18 | CCc1nnc(NS(=O)(=O)c2ccc(N)cc2)s1 | inactive
19 | CCCCCCCCCCCCCCCCCCO | inactive
20 | CNc1c2c(nn1C)CCCC2 | inactive

Row | SMILES | Potency
21 | O=C(c1ccccc1)C(O)c1ccccc1 (stereo not given) | inactive
22 | O=C(O)c1cc(=O)c2ccccc2o1 | inactive
23 | CC(N)CCCC(C)(C)O (stereo not given) | inactive
24 | O=C(O)c1ccc(OCCCOc2ccc(C(=O)O)cc2)cc1 | inactive
25 | O=C1c2ccccc2S(=O)(=O)N1CCCCN1CCN(c2ncccn2)CC1 | inactive
26 | COc1ccc(C(=O)N2CCN(CC(=O)N3CCOCC3)CC2)cc1 | inactive
27 | Cc1c(I)c(=O)n(-c2ccccc2)n1C | inactive
28 | CCCCOC(=O)c1ccc(N)cc1 | inactive
29 | Cc1cc(C)nc(NS(=O)(=O)c2ccc(N)cc2)n1 | inactive
30 | Cc1cc(C)c(NC(=O)CN(CC(=O)O)CC(=O)O)c(C)c1Br | inactive
31 | COC(=O)c1ccccc1C(=O)c1ccc(OCCN2CCCCC2)cc1 | inactive
32 | COC(=O)c1ccc(O)cc1 | inactive
33 | Cc1[nH]c(C)c(Cl)c(=O)c1Cl | inactive
34 | O=C(O)CNC(=O)c1ccccc1I | inactive
35 | OCC(O)CS (stereo not given) | inactive
36 | Cc1ccsc1C(=CCCN1CCC[C@@H](C(=O)O)C1)c1sccc1C | inactive
37 | CN1CCN(C(=O)C2CCCCC2)CC1 | inactive
38 | CC(C)CCOC(=O)c1ccc(N(C)C)cc1 | inactive
39 | CC(=O)Nc1ccc(C(=O)O)cc1 | inactive
40 | CCN(CC)S(=O)(=O)c1ccc(C(=O)O)cc1 | inactive
